Growth data for 7 compounds are collected here from PubChem BioAssay (NCI).

The structures appear in SMILES notation. This is part of a sample that, as a whole, favours compounds with a hit. Of some 83,000 tested, about 20% had one in any assay.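 Treatment: one concentration, 48 hours, 96-well format. Scoring: percent growth, with anything below 10 considered active.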 Values without a mark were called inactive. Active and inactive are the calls of the source.

Among the test systems are NCI-H23 lung; NCI-H322M lung; HOP-62 NSCLC; NCI-H460 lung; HOP-92 NSCLC; NCI-H522 lung; A549/ATCC NSCLC; 786-0 renal; COLO 205 colon; DU-145 prostate; K-562 leukemia; MALME-3M melanoma; MDA-MB-231 breast; RXF 393 renal; SF-268 CNS; SF-295 CNS; SF-539 CNS; UACC-257 melanoma; M14 melanoma.
Holding throughout (assay): NCI-60 one-dose screen, 48 h (100 = growth as untreated, 0 = no growth, -100 = all killed)
Settings in all cases: 10 µM unless noted

Turning to `CCN(CC)CCNC(=O)c1cn2ncnc(Oc3ccc(NC(=O)Nc4ccc(Cl)c(C(F)(F)F)c4)cc3)c2c1C`, the growth in the experiment with NCI-H23 lung was -83.6% (active); in the experiment with NCI-H322M lung it was 4.06% (active); with HOP-62 NSCLC it was -78.5% (active); in the experiment with NCI-H460 lung, -74.4% (active); in the experiment on HOP-92 NSCLC it was -39.1% (active); with NCI-H522 lung it was -63% (active). Also, the growth in the experiment with A549/ATCC NSCLC was -85.2% (active); in the experiment on 786-0 renal, -89.9% (active); with COLO 205 colon, -73.4% (active); in the experiment with DU-145 prostate, -53.3% (active); in the experiment with K-562 leukemia, -79.1% (active); with MALME-3M melanoma it was -81.1% (active). Moreover, the growth with MDA-MB-231 breast was -94.6% (active); with RXF 393 renal, -36.3% (active); in the experiment on SF-268 CNS, -64.6% (active); with SF-295 CNS, -87.4% (active); with SF-539 CNS, -93.1% (active); in the experiment with UACC-257 melanoma it was -83.2% (active). Also, the growth in the experiment with M14 melanoma is -83.3% (active).
As for `C=C(C)C1CCC2(C)OC2C1` (stereo not drawn), the growth is 111% in the experiment with NCI-H23 lung; 94.9% with NCI-H322M lung; 94.6% in the experiment with HOP-62 NSCLC; 103% in the experiment with NCI-H460 lung; 117% in the experiment on HOP-92 NSCLC; 105% with NCI-H522 lung. Moreover, the growth in the experiment on A549/ATCC NSCLC is 127%; with 786-0 renal, 98.7%; with COLO 205 colon it was 142%; in the experiment with DU-145 prostate it was 122%; in the experiment on K-562 leukemia it was 135%; in the experiment with MALME-3M melanoma, 95.7%. The growth with MDA-MB-231 breast was 102%; in the experiment with RXF 393 renal, 204%; with SF-268 CNS, 115%; in the experiment with SF-295 CNS, 96.7%; with SF-539 CNS, 103%; with UACC-257 melanoma, 132%. For the same compound, the growth in the experiment on M14 melanoma is 108%.
On to `CCCCn1c(=O)c(-c2cc(-c3ccc(Cl)cc3)nc(-c3ccc(Cl)cc3)c2)cc2cc(Cl)ccc21`, for which the growth in the experiment on NCI-H23 lung was 105%; in the experiment with NCI-H322M lung, 96%; in the experiment with HOP-62 NSCLC, 104%; in the experiment with NCI-H460 lung, 108%; with HOP-92 NSCLC, 94.2%; in the experiment with NCI-H522 lung, 99.3%. The growth in the experiment with A549/ATCC NSCLC is 101%; in the experiment on 786-0 renal it was 106%; in the experiment with COLO 205 colon, 109%; in the experiment with DU-145 prostate, 112%; in the experiment with K-562 leukemia it was 102%; with MALME-3M melanoma, 104%. Moreover, the growth with MDA-MB-231 breast was 84.6%; in the experiment on RXF 393 renal it was 118%; with SF-268 CNS it was 98.4%; in the experiment with SF-295 CNS, 103%; in the experiment with SF-539 CNS, 103%; in the experiment on UACC-257 melanoma it was 96.1%. In addition, the growth with M14 melanoma was 101%.
Turning to `CC1=NN(c2ccc(S(=O)(=O)O)cc2)C(=O)C1N=Nc1ccc(-c2ccc(N=Nc3ccc(OS(=O)(=O)c4ccc(C)cc4)cc3)c(S(=O)(=O)O)c2)cc1` (stereo not drawn), the growth is 87.4% with NCI-H23 lung; 93.4% in the experiment on NCI-H322M lung; 93.7% in the experiment on HOP-62 NSCLC; 96% in the experiment with NCI-H460 lung; 41.1% in the experiment with HOP-92 NSCLC; 77.8% in the experiment on NCI-H522 lung. Besides, the growth in the experiment with A549/ATCC NSCLC is 99%; with 786-0 renal it was 90.3%; with COLO 205 colon, 102%; in the experiment with DU-145 prostate, 107%; in the experiment on K-562 leukemia, 94.4%; in the experiment with MALME-3M melanoma it was 108%. For the same compound, the growth was 97.1% in the experiment on MDA-MB-231 breast; 61.7% in the experiment with RXF 393 renal; 100% in the experiment on SF-268 CNS; 77.5% in the experiment on SF-295 CNS; 85.1% in the experiment on SF-539 CNS; 104% with UACC-257 melanoma. The growth in the experiment on M14 melanoma was 103%.
As for `S=C(c1cccs1)N1CCN(c2cccc(Cl)c2)CC1`, the growth with NCI-H23 lung is 99.2%; in the experiment on NCI-H322M lung it was 122%; with HOP-62 NSCLC, 102%; in the experiment with NCI-H460 lung, 105%; in the experiment on HOP-92 NSCLC it was 81.7%; in the experiment on NCI-H522 lung, 81.1%. For the same compound, the growth was 87.6% with A549/ATCC NSCLC; 85.4% with 786-0 renal; 107% in the experiment with COLO 205 colon; 98.3% with DU-145 prostate; 93.5% with K-562 leukemia; 80.9% in the experiment with MALME-3M melanoma. Besides, the growth in the experiment with MDA-MB-231 breast is 92.5%; with RXF 393 renal, 100%; in the experiment with SF-268 CNS it was 104%; in the experiment on SF-295 CNS, 111%; in the experiment with SF-539 CNS, 99.8%; with UACC-257 melanoma, 105%. Further, the growth in the experiment on M14 melanoma was 99.4%.
Consider `O=CN1N=C(c2ccc(Nc3ccnc4cc(Cl)ccc34)cc2)CC1c1ccccc1` (stereo not drawn), for which the growth is 48% in the experiment with NCI-H23 lung; 81.3% with NCI-H322M lung; 49.8% in the experiment on HOP-62 NSCLC; 44.4% in the experiment with NCI-H460 lung; 16.3% with HOP-92 NSCLC; 2.53% (active) with NCI-H522 lung. Moreover, the growth with A549/ATCC NSCLC was 37.6%; in the experiment on 786-0 renal, 31.4%; in the experiment with COLO 205 colon it was 55.2%; in the experiment with DU-145 prostate, 35.8%; in the experiment with K-562 leukemia, 11.8%; with MALME-3M melanoma, 24.7%. For the same compound, the growth in the experiment on MDA-MB-231 breast was 32.9%; with RXF 393 renal, 31.4%; with SF-268 CNS it was 37.4%; in the experiment on SF-295 CNS, 17.4%; in the experiment with SF-539 CNS it was 25.9%; in the experiment with UACC-257 melanoma, 63.3%. In addition, in the experiment with M14 melanoma, the growth was 25.6%.
In the case of `CCc1ccc2nc(NC(=O)Cc3csc(NC(=O)c4ccco4)n3)sc2c1`, the growth is 85.1% in the experiment on NCI-H23 lung; 81.5% in the experiment on NCI-H322M lung; 86.3% in the experiment with HOP-62 NSCLC; 79% in the experiment with NCI-H460 lung; -17.9% (active) in the experiment on HOP-92 NSCLC; 60.4% with NCI-H522 lung. Further, the growth was 91.3% with A549/ATCC NSCLC; 71.6% in the experiment with 786-0 renal; 107% in the experiment on COLO 205 colon; 67% in the experiment with DU-145 prostate; 64.5% in the experiment on K-562 leukemia; 59.6% in the experiment with MALME-3M melanoma. The growth in the experiment with MDA-MB-231 breast was 67.9%; in the experiment with RXF 393 renal, 73.1%; in the experiment with SF-268 CNS, 43.3%; in the experiment with SF-295 CNS, 77.6%; with SF-539 CNS it was 34.8%; in the experiment on UACC-257 melanoma, 101%. In the experiment on M14 melanoma, the growth was 96.7%.
